IL1B secr inh: inhibitors of inflammasome signaling (IL-1 beta secretion); THP-1 LPS/ATP IL-1B secretion, AlphaLISA, 16 h; stronger effect = lower value; activity change, % at 57.5 µM; 360,000 tested, 4.7% active; AID 743279; in the data active = activity change below about -50%; inconclusive = mostly about -30% to -49%
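THP-1 cells pretreated 1 hr with compounds (up to 57.5 uM final), then stimulated with LPS (250 ng/mL final) plus ATP (1.25 mM final); secreted IL-1B measured by AlphaLISA after 16 hr, decreased signal indicating inhibition.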
DT40 TDP1 no CPT: qHTS for Inhibitors of human tyrosyl-DNA phosphodiesterase 1 (TDP1): qHTS in cells in absence of CPT; Potency, µM (highest dose often 46.2 µM), usual class: inhibitors; DT40 Tdp1-/- hTDP1 cells, no CPT, ATP luminescence, 48 h; 420,000 tested, 15% active; note: nearly all actives have a fitted effect of over 55% in size
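Luminescent ATP content (CellTiter-Glo) served as the growth readout. Knockout chicken DT40 cells expressing human TDP1 were exposed to compounds without camptothecin for a minimum 48 hr at 37 °C.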
TDP1 cell CPT: growth inhibition of DT40 Tdp1-/-;hTDP1 cells with camptothecin (screen for TDP1 inhibitors); chicken DT40 Tdp1-/-;hTDP1 cells + 20 nM CPT, ATP luminescence, 48 h; Potency, µM (titrated, usually from 46.2 µM), most hits filed as inhibitors; 420,000 tested, 12% active; AID 686979; note: nearly all actives have a fitted effect of over 55% in size
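Chicken DT40 Tdp1-/- cells complemented with human TDP1, 400 cells/well, exposed to compounds plus 20 nM camptothecin for at least 48 h at 37 C; viability read as ATP content by CellTiter-Glo luminescence.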
HT1080 IDH1KD tx: HT-1080 IDH1 knockdown cell toxicity (counter line). HT-1080 IDH1 knockdown viability, ATP luminescence, 48 h. Potency, µM (doses to about 46.1 µM), hits mostly cytotoxic. 360,000 tested, 2% active. AID 686971
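% activity derives from luminescence (CellTiter-Glo), normalised to DMSO and no-cell wells. HT-1080-IDH1KD cells, 750/well, had 48 h compound exposure at 37 °C.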
HT1080NT lethal: kills 2HG-producing HT-1080-NT fibrosarcoma cells; Potency, µM (top dose mostly 46.1 µM), most hits filed as cytotoxic; 360,000 tested, 1.6% active; HT-1080-NT fibrosarcoma viability, CellTiter-Glo ATP luminescence, 48 h; AID 686970;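 note: NT is the 2HG producing partner of a matched IDH1 knockdown line; nearly all actives have a fitted effect of over 55% in size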
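750 cells/well, RPMI + 5% FBS; 2 h settle, compound pin-transfer, 48 h at 37 degrees C. CellTiter-Glo 10 min RT, luminescence. Normalized to DMSO and media-only wells.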
A number is an active result; 0 = inactive; ? = inconclusive; - = not tested or not shown; [ ] = remark or other dose. In the library only some 19% were active in any assay of this set; here they are far more common. Unless noted, calls come from the whole dose curve; as a rule, active = well fitted curve in the direction sought with a large enough effect; inconclusive = small, poorly fitted or top-dose-only effect, or another doubt; inactive = no such curve, though single readings can be large; an effect the other way counts as inactive or inconclusive.

SMILES | IL1B secr inh | DT40 TDP1 no CPT | TDP1 cell CPT | HT1080 IDH1KD tx | HT1080NT lethal
CCS(=O)(=O)N1Cc2ccccc2CC1C(=O)Nc1nnc(SCc2c(Cl)cccc2Cl)s1 (stereo not given) | 0 | ? | ? | 0 | 0
O=[N+]([O-])c1c(Nc2cccc(O)c2)cc(Cl)c2nonc12 | -96 | 1.8µM | 1.8µM | 8.2µM | 5.2µM
CCOc1cccc(C(=O)N(Cc2ccc(CC)cc2)C2CCS(=O)(=O)C2)c1 (stereo not given) | - | ? | 18µM | - | -
Cn1nccc1C(=O)NC1CCN(Cc2ccccc2)CC1 | 0 | 0 | 0 | 0 | 0
CCCOc1ncnc2c1[nH]c1ccccc12 | 0 | 20.6µM | 23.1µM | ? | 0
S=C1NCCNC(=S)NCCOCCOCCN1 | 0 | 0 | 0 | 0 | 0
O=C(Nc1nnc(C2CC2)s1)C1Cc2ccccc2CN1S(=O)(=O)c1cccs1 (stereo not given) | 0 | 16µM | 21µM | 0 | 0
COc1ccc(C(CC(=O)Nc2cccc(C)c2C)N2Cc3ccccc3C2=O)cc1 (stereo not given) | - | 16µM | 13µM | - | -
CC1(C)CC(=O)C(=C2SCCCS2)C(=O)C1 | 0 | 0 | 0 | 0 | 0
Cc1c(C(=O)OC2CCC(C)CC2)[nH]c2c1C(=O)CC(c1ccc(F)cc1)C2 (stereo not given) | - | 18µM | ? | - | -
Cc1ccc2cccc(Oc3ncnc4sc(C)c(C)c34)c2n1 | 0 | ? | 0 | 0 | 0
CN1C(=O)C(C)(C)c2cc(S(=O)(=O)N3CCN(c4ccccc4F)CC3)ccc21 | 0 | 23µM | ? | 0 | 0
COc1ccccc1C(=O)N/C(=C\c1cn(S(=O)(=O)N(C)C)c2ccccc12)C(=O)N1CCOCC1 | 0 | ? | ? | ? | 0
COc1ccc(S(=O)(=O)N2CCOCC2)cc1C(=O)NCc1c(C)nn(Cc2ccccc2)c1C | 0 | 0 | ? | 0 | 0
Cc1cc(F)ccc1N1CCC(N2CCN(CCC(C)C)C(CCO)C2)CC1 (stereo not given) | -66 | 23µM | ? | ? | 18µM
O=C(NCc1ccccc1)C1Cc2c(-c3ccc4c(c3)OCO4)ccnc2O1 (stereo not given) | 0 | 0.73µM | 0.58µM | 0.41µM | ?
Cc1cccc(NC(=O)CN(c2ccc(F)cc2)S(C)(=O)=O)c1 | 0 | ? | 0 | 0 | 0
COc1ccc2c(c1)Cc1sc(NC(=O)c3ccc(Cl)cc3)nc1-2 | - | 13µM | 21µM | - | -
CN1Cc2c(N3CCOCC3)nc(SCc3ccccc3)c(C#N)c2CC1(C)C | 0 | ? | ? | ? | ?
CCN1CCN(c2ccc(N3CCN(S(=O)(=O)c4cc([N+](=O)[O-])ccc4C)CC3)nn2)CC1 | 0 | ? | ? | 0 | 0
Cc1cc2c(=O)n(Cc3ccco3)c(SCC(=O)N3CCCc4ccccc43)nc2s1 | -66.9 | ? | ? | 0 | ?
CCc1ccc(NC(=O)c2ccc(CN3C(=O)C(C)=C(c4ccc(C)cc4)S3(=O)=O)cc2)cc1 | - | 10.3µM | ? | - | -
CN(C)c1ccc([C@@H]2[C@@H]([N+](=O)[O-])[C@H]3C=Cc4ccccc4N3[C@H]2C(=O)c2ccc(Cl)cc2)cc1 | ? | 7.3µM | 6.5µM | 0 | 0
CSc1ccc(CN2CCN(Cc3ccc([N+](=O)[O-])cc3)CC2)cc1 | -67 | 21µM | ? | 0 | ?
Cc1ccc(N(Cc2ccccc2)C(=O)c2ccc(S(=O)(=O)N3CCOCC3)cc2)cc1 | -60 | 18µM | ? | 0 | 0
SMILES | IL1B secr inh | DT40 TDP1 no CPT | TDP1 cell CPT | HT1080 IDH1KD tx | HT1080NT lethal
Cc1ccc([N+](=O)[O-])cc1S(=O)(=O)NCCc1c(C)[nH]c2c(C)cccc12 | 0 | ? | ? | 0 | 0
CCCCN(CCCC)C(=O)/C=C/c1cccc([N+](=O)[O-])c1 | ? | 16.4µM | ? | 0 | 0
COc1ccc(S(=O)(=O)N2CCOCC2)cc1NC(=O)Cc1ccc2c(c1)OCCO2 | 0 | ? | 0 | 0 | 0
C#CCN(C[C@@H]1[C@@H](OC(=O)NCC2CCCCC2)[C@@H](OC(=O)NCC2CCCCC2)CN(C(=O)OC(C)C)N1C(=O)OC(C)C)S(=O)(=O)c1ccc(C)cc1 | 0 | 7.31µM | 9.2µM | 0 | 0
COc1cccc(C(=O)N(c2ccc(OC)cc2OC)C2C=CS(=O)(=O)C2)c1 (stereo not given) | 0 | 0 | 0 | 0 | 0
O=[N+]([O-])c1ccc(COc2ccc(Br)cc2CN2CCOCC2)cc1 | 0 | ? | ? | 0 | 0
CC(C)C[C@H](N)c1nnc(SCC(=O)Nc2ccc(Br)cc2)o1 | 0 | 0 | 0 | 0 | 0
CCCOc1cccc(C(=O)N(Cc2ccc(OC)c(OC)c2)C2CCS(=O)(=O)C2)c1 (stereo not given) | 0 | 0 | 0 | 0 | 0
O=c1[nH]nc(CNc2cccc(C(F)(F)F)c2)c2ccccc12 | 0 | 15µM | 26µM | 0 | 0
O=C(Nc1ccc(O)cc1)N1CCOCC1 | 0 | 0 | 0 | 0 | 0
O=S(=O)(N/N=C/c1ccccc1F)c1ccccc1 | 0 | 23.1µM | 18.4µM | 0 | 0
COc1ccc(N(CC(=O)Nc2ccc(C)cn2)S(=O)(=O)c2c(C)noc2C)cc1 | 0 | 0 | 0 | 0 | 0
Cc1ccc(OCC(=O)Nc2nnc(S(=O)(=O)N3c4ccccc4CC3C)s2)cc1 (stereo not given) | - | 0 | ? | - | -
C[N+](C)(C)CCN(Cc1ccc(Cl)cc1)c1ccccn1 | 0 | 16µM | 18µM | 0 | 0
Cn1c2c(c(=O)n(C)c1=O)C(c1ccc(Br)cc1)C(C#N)=C(N)N2 (stereo not given) | 0 | 23.1µM | ? | 0 | 0
CC(=O)N(Cc1c(C)nn(-c2ccccc2)c1Cl)c1ccc(Cl)cc1 | 0 | ? | ? | 0 | 0
Cc1ccc(/C=C/c2onc(C)c2S(=O)(=O)N2CCC(C(=O)NCC(C)c3ccccc3)CC2)cc1 (stereo not given) | - | 0 | ? | - | -
O=[N+]([O-])c1c(NCCO)cc(N2CCCCCC2)c2nonc12 | 0 | 0 | 0 | 0 | 0
Cc1ccc(-c2cn3c(n2)sc2cc(C(=O)NC(C)C45CC6CC(CC(C6)C4)C5)ccc23)cc1 (stereo not given) | - | 0 | 0 | - | -
Cc1ccc([N+](=O)[O-])cc1S(=O)(=O)N1CCn2cccc2C1c1ccccc1 (stereo not given) | - | ? | 21µM | - | -
O=C(Nc1ccccn1)c1ccc(-c2ccccc2)cc1 | -59 | ? | 0 | ? | ?
N#CCCN(C(=O)COC(=O)CCN=C1NS(=O)(=O)c2ccccc21)c1ccc(F)cc1 | 0 | 0 | 0 | 0 | 0
Cc1cccc(N2CCN(S(=O)(=O)c3ccc4c(c3)C(C)(C)C(=O)N4C)CC2)c1C | 0 | ? | ? | 0 | 0
COc1ccc(CN2CN(S(=O)(=O)c3ccccc3)c3nc4ccccc4nc32)cc1 | 0 | ? | ? | 0 | 0
O=C(C[n+]1c(Cl)cc(Cl)c2ccccc21)c1ccccc1 | - | 6.3µM | 4.5µM | - | -
SMILES | IL1B secr inh | DT40 TDP1 no CPT | TDP1 cell CPT | HT1080 IDH1KD tx | HT1080NT lethal
COc1ccc(C(CNC(=O)c2oc3ccc(F)cc3c2C)N2CCCCC2)cc1 (stereo not given) | ? | ? | ? | 0 | 0
CCOc1ccccc1NC1=C(Cl)C(=O)N(Cc2ccccc2)C1=O | 0 | ? | ? | ? | ?
COc1ccccc1N1CCN(C(CNC(=O)C(=O)NCCN(C)C)c2cccnc2)CC1 (stereo not given) | - | 0 | 0 | - | -
CC(C)CC(=O)NC(=S)Nc1ccc(N2CCCC2)c(Cl)c1 | 0 | 0 | 0 | 0 | ?
CCC(COC)NCc1cn(-c2ccc(OC)cc2)nc1-c1cccc(F)c1 (stereo not given) | -82 | 23µM | 16µM | ? | ?
CC(C)C[C@H](N)c1nnc(S(=O)(=O)Cc2ccc(F)cc2)o1 | -117 | 2.1µM | 1.3µM | ? | ?
